This note sets out measurements from PubChem BioAssay.

As a reminder, the inhibition is the drop in the measured response relative to a control, in per cent.

Unmarked numbers belong to inactive results. For some of these results: Potency and affinity values are given separately. Activity calls are given as the source filed them. Unless noted, how the calls were made is not given here.

Test [1] in a line: antimalarial activity against Dd2 strain (AID 2302;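 active means growth inhibition above 50% at the single 2 µM test dose, taken to imply half-maximal potency below 2 µM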;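 further: 0% = DMSO untreated growth and 100% = chloroquine plus artemisinin killed control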). The settings on record: P. falciparum Dd2 in RBCs, LDH growth readout, 72 h; at 2 µM; stronger effect = higher value.
Test [2] is described as follows: HepG2 cytotoxicity, primary screen, cytotoxicity control for P. falciparum antimalarial project, cell-based, ATP luminescence (AID 2303;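 active means inhibition above 50%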;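 further: 0% = DMSO wells and 100% = digitonin-killed cells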). To be noted: HepG2 viability, 24-48 h, at 10 µM, stronger effect = higher value.
Test [3] deals with L-lactate dehydrogenase (Plasmodium falciparum (isolate CDC / Honduras)) (UniProt Q27743). The test can be described thus: PfLDH activity inhibition – cell lysate, 3D7 strain, counter-screen for P. falciparum growth inhibition project (AID 2304).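 Further: 0% = vehicle and 100% = reference inhibitor.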 To be noted: P. falciparum 3D7 crude extract, LDH APAD/NBT absorbance; at 2 µM; stronger effect = higher value. For orientation: A counterscreen serves to expose hits that act by an unwanted route or on another target.

Test [4] is described as follows: inhibition of 3D7 malaria parasite growth – strain 3D7 (AID 2306).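 Further: 0% = DMSO wells and 100% = chloroquine plus artemisinin control wells.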 The settings on record: P. falciparum 3D7 erythrocytic growth, LDH absorbance, 72 h; at 2 µM; stronger effect = higher value.
Test [5] addresses Calcium-dependent protein kinase 1 (Plasmodium falciparum (isolate 3D7)) (UniProt P62344). The test is described as follows: PfCDPK1 kinase inhibitors, biochemical, TCAMS library (AID 1159585; cut-off not given, nearly all actives have IC50 up to about 0.98 µM;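 further: inhibitors leave more ATP so luminescence rises with inhibition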). The settings on record: recombinant PfCDPK1, Kinase-Glo ATP depletion luminescence. (In general: In Kinase-Glo more light means more ATP remaining.)
In test [6] the target is Plasmodium falciparum protein kinase 6 (PK6, PF3D7_1337100) (UniProt Q8IDW1). The test can be described thus: PfPK6 kinase inhibitors, biochemical, TCAMS library (AID 1159586). The settings on record: recombinant PfPK6, Kinase-Glo ATP depletion luminescence.
Test [7] concerns the target Protein kinase 7 (PK7), Plasmodium falciparum 3D7 (PF3D7_0213400) (UniProt Q7YTF7). The test can be described thus: inhibition of Plasmodium PK7 catalytic activity – biochemical, TCAMS antimalarial set, Kinase-Glo luminescence (AID 1159587). The settings on record: recombinant PfPK7, Kinase-Glo ATP depletion luminescence.
Test [8] has as its target Calcium-dependent protein kinase 4 (Plasmodium falciparum (isolate 3D7)) (UniProt Q8IBS5). The test is described as follows: PfCDPK4 kinase inhibitors, biochemical, TCAMS library (AID 1159588; cut-off not given, nearly all actives have IC50 up to about 0.91 µM). The settings on record: recombinant PfCDPK4, Kinase-Glo ATP depletion luminescence.

Chain of L-lactate dehydrogenase (Plasmodium falciparum (isolate CDC / Honduras)) (Q27743 whole entry, looked up): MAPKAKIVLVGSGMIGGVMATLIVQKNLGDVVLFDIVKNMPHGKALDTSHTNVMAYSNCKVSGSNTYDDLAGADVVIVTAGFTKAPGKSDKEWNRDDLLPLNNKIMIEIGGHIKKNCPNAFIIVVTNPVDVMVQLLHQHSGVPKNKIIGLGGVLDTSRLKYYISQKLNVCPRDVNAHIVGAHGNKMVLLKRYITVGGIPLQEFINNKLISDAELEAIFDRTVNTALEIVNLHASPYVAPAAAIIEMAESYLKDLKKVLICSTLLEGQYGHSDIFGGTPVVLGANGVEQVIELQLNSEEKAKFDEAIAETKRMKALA
Chain of Calcium-dependent protein kinase 1 (Plasmodium falciparum (isolate 3D7)) (P62344 whole entry, looked up): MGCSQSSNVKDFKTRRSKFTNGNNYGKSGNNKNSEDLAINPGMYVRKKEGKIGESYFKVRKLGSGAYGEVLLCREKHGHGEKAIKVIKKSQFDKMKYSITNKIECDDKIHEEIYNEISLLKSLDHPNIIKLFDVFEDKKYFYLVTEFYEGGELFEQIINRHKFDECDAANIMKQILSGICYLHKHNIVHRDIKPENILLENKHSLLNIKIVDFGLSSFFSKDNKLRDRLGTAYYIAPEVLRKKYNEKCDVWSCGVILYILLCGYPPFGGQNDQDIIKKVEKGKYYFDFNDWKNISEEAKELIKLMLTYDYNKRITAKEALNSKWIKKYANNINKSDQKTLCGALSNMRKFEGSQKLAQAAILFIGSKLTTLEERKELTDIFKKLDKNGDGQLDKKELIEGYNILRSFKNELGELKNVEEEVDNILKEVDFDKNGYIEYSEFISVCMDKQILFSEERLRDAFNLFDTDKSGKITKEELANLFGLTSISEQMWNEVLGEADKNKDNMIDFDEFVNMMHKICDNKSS
Chain of Plasmodium falciparum protein kinase 6 (PK6, PF3D7_1337100) (Q8IDW1 1-305): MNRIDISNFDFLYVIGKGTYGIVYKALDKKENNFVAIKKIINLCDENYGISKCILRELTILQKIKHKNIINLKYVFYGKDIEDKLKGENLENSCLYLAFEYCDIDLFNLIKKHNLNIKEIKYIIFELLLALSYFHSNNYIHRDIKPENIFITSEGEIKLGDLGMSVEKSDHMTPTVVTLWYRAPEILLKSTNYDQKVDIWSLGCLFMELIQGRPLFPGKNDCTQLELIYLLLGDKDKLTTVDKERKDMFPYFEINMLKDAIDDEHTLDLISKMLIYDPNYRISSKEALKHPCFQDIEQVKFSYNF
Chain of Protein kinase 7 (PK7), Plasmodium falciparum 3D7 (PF3D7_0213400) (Q7YTF7 1-343): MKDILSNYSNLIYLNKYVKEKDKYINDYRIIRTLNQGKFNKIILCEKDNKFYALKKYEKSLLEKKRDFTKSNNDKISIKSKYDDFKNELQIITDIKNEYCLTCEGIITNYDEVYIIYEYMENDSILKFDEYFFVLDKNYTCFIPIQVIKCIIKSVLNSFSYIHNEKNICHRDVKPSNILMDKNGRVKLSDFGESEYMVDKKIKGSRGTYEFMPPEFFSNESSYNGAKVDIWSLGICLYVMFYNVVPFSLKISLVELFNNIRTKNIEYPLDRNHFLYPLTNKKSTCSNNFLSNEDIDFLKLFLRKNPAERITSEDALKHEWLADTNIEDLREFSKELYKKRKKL
Chain of Calcium-dependent protein kinase 4 (Plasmodium falciparum (isolate 3D7)) (Q8IBS5 whole entry, looked up): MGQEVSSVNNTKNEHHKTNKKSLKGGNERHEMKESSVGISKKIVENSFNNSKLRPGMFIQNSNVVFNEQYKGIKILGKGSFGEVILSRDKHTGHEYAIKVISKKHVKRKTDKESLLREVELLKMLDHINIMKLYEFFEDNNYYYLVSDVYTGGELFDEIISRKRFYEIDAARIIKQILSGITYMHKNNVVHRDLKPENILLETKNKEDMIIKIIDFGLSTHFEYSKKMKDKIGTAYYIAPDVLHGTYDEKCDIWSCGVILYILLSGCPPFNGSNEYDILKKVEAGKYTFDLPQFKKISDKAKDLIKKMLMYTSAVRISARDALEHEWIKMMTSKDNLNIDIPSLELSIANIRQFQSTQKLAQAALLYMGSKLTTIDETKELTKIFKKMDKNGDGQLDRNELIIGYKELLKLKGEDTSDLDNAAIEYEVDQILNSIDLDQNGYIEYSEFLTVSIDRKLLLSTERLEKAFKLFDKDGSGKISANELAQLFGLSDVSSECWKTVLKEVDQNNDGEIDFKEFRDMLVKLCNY

In the case of `COc1cccc(C(=O)Nc2ccc(Oc3ccc(Cl)cc3)cc2)c1`, the values for the growth inhibition in test [1] and in test [4] were -2% and 92% (active), respectively. The inhibition was 33% in test [2] and -5% in test [3]. The result in test [5], in test [6], in test [7] and in test [8] was inactive.
On to `COc1cc(Cc2cnc(N)nc2N)ccc1Oc1ccc(N)cc1`, for which the growth inhibition is -1% in test [1] and 93% (active) in test [4]. Further, the values for the inhibition in test [2] and in test [3] were 0% and 6%, respectively. For the same compound, the outcome in test [5], in test [6], in test [7] and in test [8] was inactive.
Consider `COc1cccc(C(O)CNc2ccnc(Nc3cccc(-c4csc(C)n4)c3)n2)c1` (stereo not given), for which the growth inhibition is 73% (active) in test [1] and 99% (active) in test [4]. The inhibition in test [2] is 38%; in test [3], -8%. The result in test [5], in test [6], in test [7] and in test [8] was inactive.
Take `O=C(NCc1cccc2ccccc12)[C@@H]1CCCN1C(=O)c1ccc(O)c(-c2ccc(Cl)c(Cl)c2)c1`: the growth inhibition in test [1] is 71% (active); in test [4] it was 98% (active). The inhibition was -4% in test [2] and 2% in test [3]. The result in test [5], in test [6], in test [7] and in test [8] was inactive.
In the case of `CCc1cc(-c2onc(C)c2-c2cc3ccccc3o2)c(O)cc1OC`, the figures for the growth inhibition in test [1] and in test [4] were 33% and 95% (active), respectively. Moreover, the inhibition in test [2] is 48%; in test [3], -2%. The outcome in test [5], in test [6], in test [7] and in test [8] was inactive.
For `c1ccc(-c2ccc(CNCc3ccc(-c4cccc(-c5nc6ccccc6[nH]5)c4)cc3)s2)nc1`, the values for the growth inhibition in test [1] and in test [4] were 80% (active) and 98% (active), respectively. Besides, the figures for the inhibition in test [2] and in test [3] were 48% and -1%, respectively. The result in test [5], in test [6], in test [7] and in test [8] was inactive.
Consider `COc1ccc(CCOc2c(C)nc(N)nc2N)cc1OC`, for which the growth inhibition in test [1] was 22%; in test [4] it was 96% (active). Further, the inhibition was 66% (active) in test [2] and 4% in test [3]. For the same compound, the result in test [5], in test [6], in test [7] and in test [8] was inactive.
`O=C(Cc1ccc(Cl)cc1)Nc1cc(Cl)ccc1Cn1cnc(N2CCNCC2)cc1=O`: the results for the growth inhibition in test [1] and in test [4] were 2% and 97% (active), respectively. For the same compound, the inhibition in test [2] is 9%; in test [3] it was -4%. Besides, the result in test [5], in test [6], in test [7] and in test [8] was inactive.
On to `COc1c(CCNCCCCNCCc2cc(Cl)c3ccccc3c2OC)cc(Cl)c2ccccc12`, for which the growth inhibition in test [1] is 100% (active); in test [4], 99% (active). In addition, the results for the inhibition in test [2] and in test [3] were 99% (active) and -7%, respectively. For the same compound, the result in test [5], in test [6], in test [7] and in test [8] was inactive.
On to `c1ccc2c(Nc3ccc(OCCOCCOc4ccc(Nc5c6ccccc6nc6ccccc56)cc4)cc3)c3ccccc3nc2c1`, for which the results for the growth inhibition in test [1] and in test [4] were 97% (active) and 101% (active), respectively. In addition, the inhibition is 38% in test [2] and 7% in test [3]. Besides, the outcome in test [5], in test [6], in test [7] and in test [8] was inactive.
Regarding `O=C(CN1CCN(C(=O)c2ccco2)CC1)Nc1ccccc1Br`, the growth inhibition is 96% (active) in test [1] and 97% (active) in test [4]. For the same compound, the figures for the inhibition in test [2] and in test [3] were 15% and -4%, respectively. For the same compound, the outcome in test [5], in test [6], in test [7] and in test [8] was inactive.
Regarding `O=C(Nc1ccc(OC2CCN(Cc3ccc(F)cc3)C2)c(Cl)c1)c1cccs1` (stereo not given), the growth inhibition in test [1] was 97% (active); in test [4], 98% (active). In addition, the inhibition in test [2] is 21%; in test [3], 2%. The result in test [5], in test [6], in test [7] and in test [8] was inactive.
Take `O=C(NCCCCCN1CCC(c2c[nH]c3ccccc23)CC1)Nc1cccc(C(F)(F)F)c1`: the figures for the growth inhibition in test [1] and in test [4] were 11% and 97% (active), respectively. Also, the inhibition in test [2] is 51% (active); in test [3] it was -1%. Moreover, the outcome in test [5], in test [6], in test [7] and in test [8] was inactive.
With `COc1cc(CNC[C@@H](O)[C@H](Cc2ccccc2)NC(=O)c2cc(OC(C)C)cc(N3CCCCS3(=O)=O)c2)cc(OC)c1`, the growth inhibition in test [1] was 94% (active); in test [4], 100% (active). Also, the figures for the inhibition in test [2] and in test [3] were 7% and 4%, respectively. In addition, the outcome in test [5], in test [6], in test [7] and in test [8] was inactive.
For `CC(=O)N[C@H](C(=O)Nc1ccc(-c2ccc(-c3nc4ccc(C(F)(F)F)cc4[nH]3)cc2)cc1)C(C)C`, the growth inhibition in test [1] was 76% (active); in test [4], 88% (active). In addition, the results for the inhibition in test [2] and in test [3] were 24% and 7%, respectively. Besides, the result in test [5], in test [6], in test [7] and in test [8] was inactive.
As for `CNC(=O)c1cnc(Nc2ccc(N3CCN(C)CC3)cc2)nc1Nc1cccc(OC)c1`, the growth inhibition in test [1] was 101% (active); in test [4], 100% (active). In addition, the inhibition in test [2] is 19%; in test [3], 5%. For the same compound, the result in test [5], in test [6], in test [7] and in test [8] was inactive.
Regarding `COCC(C)n1c(C)cc(C(=O)CSc2nnc(Nc3ccccc3)s2)c1C` (stereo not given), the results for the growth inhibition in test [1] and in test [4] were 98% (active) and 97% (active), respectively. The inhibition in test [2] is -5%; in test [3] it was -6%. In addition, the result in test [5], in test [6], in test [7] and in test [8] was inactive.
Consider `CN(CCCCCNC(=O)/C=C/c1ccc(Cl)c(Cl)c1)CCCCc1c[nH]c2ccccc12`, for which the results for the growth inhibition in test [1] and in test [4] were 15% and 90% (active), respectively. Besides, the inhibition in test [2] is 17%; in test [3], 2%. Moreover, the outcome in test [5], in test [6], in test [7] and in test [8] was inactive.
For `O=c1cc(NCCCNCc2cccc(OC(F)(F)C(F)F)c2)[nH]c2ccccc12`, the growth inhibition in test [1] was 7%; in test [4], 81% (active). Moreover, the inhibition in test [2] was 6%; in test [3] it was -5%. Besides, the outcome in test [5], in test [6], in test [7] and in test [8] was inactive.
Regarding `COc1nc2c(CCN3CCC(NCc4ccc5c(n4)NC(=O)CO5)CC3)c(Cl)cnc2cc1F`, the growth inhibition in test [1] is 40%; in test [4] it was 99% (active). Also, the values for the inhibition in test [2] and in test [3] were 17% and -9%, respectively. For the same compound, the outcome in test [5], in test [6], in test [7] and in test [8] was inactive.
